Each structure is given as a SMILES string. Values joined by “and” are separate entries in the source; they are usually repeats but may differ in a detail not shown here. Equal values may be shown once. Among all 300,000 compounds or so, about 37,000 (12%) were called active. What follows is part of a selection rich in actives, with near analogues and random picks from the rest. Unmarked numbers belong to inactive results. Rule as the data show it: active = max response mostly above about 13% (no sharp cut-off); inactive = mostly below about 14%.

A short description of this assay: Cycloheximide Counterscreen for Small Molecule Inhibitors of Shiga Toxin. Also: read at 38.3 µM for the half of the compounds with a filed dose; 0% is about no effect. The note with it: cell reporter, cycloheximide protein synthesis inhibition counterscreen; active compounds read high.
Consider `O=C(CSc1nc2ccccc2s1)Nc1ccc(C(=O)O)cc1`, for which the max response was -4.27%. On to `COc1ccc(C2C3=C(CCCC3=O)N(CC(=O)O)C3=C2C(=O)CCC3)cc1`, for which the max response was -0.955%. The figure for `COCCNC(=O)NC(=O)COC(=O)C1(c2ccc(Cl)cc2)CC1` is 7.97%. As for `Cc1cccc(-[n+]2c(-c3cccc(Br)c3)[nH]c3nc4ccccc4nc32)c1`, the max response was 0.81%. On to `O=C(CN1CCC(NC(=O)Nc2ccccc2)CC1)Nc1cccc([N+](=O)[O-])c1`, for which the max response was -2.36%. Consider `CC(C)c1ccc(-c2nn[nH]n2)cc1`, for which the max response was 23% (active). Turning to `CCc1ccccc1NC(=O)c1ccc2snnc2c1`, the max response was -0.462%. For the compound `COc1ccc2oc(=O)c(C(=O)NCc3ccccn3)cc2c1`, the max response was 30.2% (active). Consider `O=C(CSc1ccc(-c2ccccc2)nn1)NCC1CCCO1` (configuration not stated), for which the max response is 8.54%. The figure for `COc1ccccc1N1CCN(C(=O)c2cc(=O)c3cc(C)ccc3o2)CC1` is -2.83%; for `CSc1nsc(SCC(=O)Nc2cc(C(=O)O)ccc2C)n1` it is 1.8%. For the compound `O=C(CS(=O)(=O)Cc1ccccc1)NCC1CCCO1` (configuration not stated), the max response was -0.705%. The figure for `C=CCn1cc(Cl)cc(C(=O)Nc2ccccc2)c1=O` is 14.1% (active); for `COCCNC(=O)C1CCN(C(=O)C2CC(=O)N(c3ccc(C)cc3)C2)CC1` (configuration not stated) it is 1.44%; for `COc1ccc(/C=N/N(C)C2=NS(=O)(=O)c3ccccc32)cc1OC` it is -4.65%. The figure for `COc1ccc(N(CC(=O)N2CCOCC2)S(=O)(=O)c2ccccc2)cc1Cl` is -0.709%; for `Cc1ccc(-c2csc(NC(=O)Cc3cccs3)n2)cc1C` it is 12.4%. Regarding `COc1ccc2c(c1OC)C(=O)N(c1ccc(O)cc1)C2`, the max response was 18.3% (active). Turning to `COCc1cc(C(C)=O)ccc1OC`, the max response is -7.85%. Then `Cc1cc(C)nc(N2CCC(C(=O)Nc3ccc4c(c3)OCCO4)CC2)n1`, with 11.4%; and `O=C(CSc1nc2ccccc2c(=O)[nH]1)Nc1nc(-c2ccc(Br)cc2)cs1`, with 3.64%; and `CC(C)(C)c1cc(NC(=O)NN2CCOCC2)nn1-c1c(Cl)cc(Cl)cc1Cl`, with 6.4%.

For `CCOc1ccc(C(=O)Nc2cccc(-c3ccc4nncn4n3)c2)cc1`, the max response is -0.39%. Regarding `Nc1nonc1-c1noc(-c2ccc(Br)o2)n1`, the max response was 1.8%. Turning to `CN=c1scc(-c2cc(OC)ccc2OC)n1/N=C/c1c(C)[nH]c2ccccc12`, the max response is 15.1% (active). Consider `O=C(CCC(=O)N1CCCC1)Nc1ccc([N+](=O)[O-])cc1`, for which the max response was -2.89%.

On to `Cc1c(CN2CC[C@@H](N3CCN(c4ccccn4)CC3)[C@H](O)C2)[nH]c2ccc(F)cc12`, for which the max response is 1.28%. For `Cc1ccc(NC(=O)CN2CCC(C(N)=O)CC2)cc1[N+](=O)[O-]`, the max response is 15.7% (active). The figure for `CCOC(=O)/C=c1\s/c(=C\c2ccc(C#N)cc2)c(=O)n1CC(=O)Nc1cccc(C)c1C` is -1.86%; for `Cc1c(C(=O)Nc2cccc(-c3nnc4n3CCCCC4)c2)oc2ccccc12` it is 13%; for `COc1ccc(/C=C2/SC(=O)N(CCCCCC(=O)Nc3ccccc3C(=O)O)C2=S)cc1` it is -7.35%. For the compound `COc1ccc(NS(=O)(=O)c2ccc(N3CCOCC3)c(NC(=O)c3ccccc3Br)c2)cc1`, the max response was -1.16%. Take `CC1CCCN(C(=O)c2ccc3c(c2)C(=O)N(CCC2=CCCCC2)C3=O)C1` (configuration not stated): the max response is 2.05%. Then `Cc1cc2[nH]ncc2cc1NC(=S)NC(=O)c1ccccc1`, with 16.5% (active).

In the case of `CC(=O)N1c2ccc(S(=O)(=O)N3CCCC(C(=O)Nc4cccc(F)c4)C3)cc2CC1C` (configuration not stated), the max response is -3.59%.

On to `CC(C)n1c(=O)[nH]c2cc(C(=O)Nc3ccccc3)ccc21`, for which the max response was -2.19%. `CCC(=O)OCCNc1nc(-c2ccccc2)nc2ccccc12`: the max response is 1.39%.

As for `CC1=C(C(=O)OC(C)(C)C)C(c2ccc(Br)cc2)NC(=O)N1CCCC(=O)O` (configuration not stated), the max response was -2.28%. Then `Cc1ccc(N/N=C2\COC(C)(C)CC2=O)cc1`, with 73.1% (active); and `O=C(CNC(=O)c1cccs1)N/N=C/c1cccc(Br)c1`, with -3.86%; and `COC(=O)c1ccc(COc2ccc(/C=C/C(=O)c3ccc(OC)c(CSCC(=O)O)c3)cc2OC)cc1`, with 16.2% (active).

For the compound `COc1cc(CNc2ncn[nH]2)ccc1OCc1ccccc1C`, the max response was 36.9% (active).

`CC1(C)C(C=C(Cl)Cl)C1C(=O)NC(O)C(=O)c1ccccc1` (configuration not stated): the max response was -3.63%. For `Nc1nonc1-n1nnc(C(=O)N/N=C/c2c[nH]c3ccccc23)c1-c1ccccc1`, the max response was 6.03%. `COc1ccc(/C=C/C(=O)Nc2c(C)nn(C)c2C)cc1COc1ccc(Br)cc1`: the max response is -4.32%. On to `O=c1ccnc(Nc2ccc(Cl)cc2)[nH]1`, for which the max response was 1.06%. The figure for `COCc1cc(C)n(CC(=O)NCC2CCCO2)c(=O)c1C#N` (configuration not stated) is -6.37%; for `CN(C)c1ccc(NC(=O)CN2C3CCCC2CC(NC(=O)c2ccccc2)C3)cc1` (configuration not stated) it is -6.36%. Regarding `CN(NS(=O)(=O)c1cccs1)c1ncc(C(F)(F)F)cc1Cl`, the max response was -0.853%. Then `O=P(O)(CN1CCCCCC1)C1Cc2ccccc2C1`, with -0.763%. As to `O=C(c1ccccc1)N1CCC(CC2CC(c3ccc(Cl)cc3)=NO2)(C(=O)NCC2CCCCC2)CC1` (configuration not stated), the max response was -1.39%. Turning to `COc1cc(OC)cc(C(=O)Nc2nnc(SCC(=O)NCC3CCCO3)s2)c1` (configuration not stated), the max response was 5.61%. As to `CCCN1C2=C(C(=O)CCC2)C(c2ccc(O)c(Br)c2)C2=C1CCCC2=O`, the max response is -1.08%. On to `Cc1nc(/N=C(\N)NC(=O)NC2CCCCC2)nc2ccccc12`, for which the max response is 8.1%. Consider `COc1ccc(O)c(C(=O)c2cnc3onc(C(C)C)c3c2)c1`, for which the max response was 26.6% (active). The figure for `COc1ccc(C(=O)NNC(=O)c2cc(C)[nH]n2)cc1` is 3.07%. Regarding `CCN(CC)CCC(c1cc(OC)c(OC)c(OC)c1)c1c(OC)cc(OC)c2c(-c3ccccc3)cc(=O)oc12` (configuration not stated), the max response is -8.53% and -14.6%.

Values taken from PubChem BioAssay AID2314 (National Center for Advancing Translational Sciences (NCATS), 2010).
